Where “and” joins values, the source holds several entries; their conditions need not be identical. Identical values can stand only once. Records with an inconclusive call do not appear. Calls of active or inactive are those of the source. The call rests on the fitted dose curve; in most records, active means well fitted curve in the direction sought with a large enough effect; inconclusive means small, poorly fitted or top-dose-only effect, or another doubt; inactive means no such curve, though single readings can be large; an effect the other way counts as inactive or inconclusive.
Assays:
[1] = target: Cytochrome P450 3A7 (Homo sapiens) (UniProt P24462); assay: Cytochrome P450 family 3 subfamily A member 7 (CYP3A7) small molecule antagonists: luciferase biochemical qHTS assay (AID 1963596); further: on the % scale 0 is the no-effect control and ±100 the full control effect; nearly all actives have a fitted effect of over 40% in size
Outline: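 In this luminescent screen, enzyme and proluciferin substrate meet test compound for 10 min before NADPH regeneration solution drives a 1 h room-temperature reaction; detection reagent halts turnover and luminescence is read 20 min later.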

[2] = Viability qHTS for spleen associated tyrosine kinase inhibitor (SYKi) naive MV4-11 cells (AID 1963823); further: nearly all actives have a fitted effect of over 40% in size
Outline: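 CellTiter-Glo luminescence, 10 min room-temperature incubation, gave viability. Cells: naive MV4-11 (500/well), treated 72 hr at 37 C, 5% CO2.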

[3] = Viability qHTS for spleen associated tyrosine kinase inhibitor (SYKi) drug resistant MV4-11 cells (AID 1963824); further: nearly all actives have a fitted effect of over 35% in size
Outline: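 CellTiter-Glo luminescence, read 10 min after reagent addition, reports viability after a 72 hr compound exposure. Cells are an MV4-11 line made resistant to SYK inhibition, seeded at 500 per well onto compound-containing plates.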

[4] = Cellular viability qHTS for adrenocortical cancer (ACC) cell line SW-13 (AID 1963989); conditions: SW-13 ACC cells viability, CellTiter-Glo, 48 h; activity (max response): hits give low values;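 further: cells grown in serum-free medium with ITS supplement; on the % scale 0 is the no-effect control and ±100 the full control effect; nearly all actives have a fitted effect of over 65% in size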
Outline: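 IC50 and maximal-response values come from four-parameter logistic fits of titration data. SW-13 cells in serum-free medium received compounds (up to 46 uM final) for 48 h before CellTiter-Glo luminescence.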

[5] = Cellular viability qHTS for adrenocortical cancer (ACC) cell line NCI-H295R (AID 1963990);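 further: 0% = DMSO only wells and -100% = full killing with cytotoxic reference compound; nearly all actives have a fitted effect of over 60% in size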
Outline: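 Adrenocortical carcinoma cells, suspended at 300 000 cells/mL in serum-free DMEM plus ITS, rested overnight before pin transfer of compound. After two days' incubation, ATP-dependent luminescence was recorded and curve-fitted.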

Sequence of Cytochrome P450 3A7 (Homo sapiens) (P24462 whole entry, looked up): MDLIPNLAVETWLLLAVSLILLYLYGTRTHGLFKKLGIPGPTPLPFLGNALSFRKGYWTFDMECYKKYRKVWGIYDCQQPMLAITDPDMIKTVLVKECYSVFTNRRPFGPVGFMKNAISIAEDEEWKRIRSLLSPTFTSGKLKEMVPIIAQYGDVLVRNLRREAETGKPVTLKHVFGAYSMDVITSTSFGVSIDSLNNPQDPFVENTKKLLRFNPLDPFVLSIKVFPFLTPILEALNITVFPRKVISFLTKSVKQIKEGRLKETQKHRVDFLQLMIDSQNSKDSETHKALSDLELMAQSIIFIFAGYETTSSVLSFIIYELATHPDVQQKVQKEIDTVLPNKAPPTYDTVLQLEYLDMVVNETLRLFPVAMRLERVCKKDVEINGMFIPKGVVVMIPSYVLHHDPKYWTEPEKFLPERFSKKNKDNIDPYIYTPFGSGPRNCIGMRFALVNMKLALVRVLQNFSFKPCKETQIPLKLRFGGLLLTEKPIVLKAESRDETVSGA

O=C(O)c1ccc(S(=O)(=O)N(Cl)Cl)cc1
inactive: Potency [1] | Potency [2] | Potency [3] | activity (max response) [4] 9.06% | Potency [5]

C=CCN1CCc2nc(N)sc2CC1
inactive: Potency [1] | Potency [2] | Potency [3] | activity (max response) [4] 1.2% | Potency [5]

OCCCc1ccccc1
inactive: Potency [1] | Potency [2] | Potency [3] | activity (max response) [4] 4.32% | Potency [5]

CCCNC(=O)NS(=O)(=O)c1ccc(Cl)cc1
inactive: Potency [1] | Potency [2] | Potency [3] | activity (max response) [4] -2.41% | Potency [5]

COC(=O)c1ccc(NC(C)=O)cc1OC
inactive: Potency [1] | Potency [2] | Potency [3] | activity (max response) [4] -6.56% | Potency [5]

NC(CSCC(=O)O)C(=O)O (stereo not given)
inactive: Potency [1] | Potency [2] | Potency [3] | activity (max response) [4] -12% | Potency [5]

O=C1c2ccccc2C(=O)C1c1ccccc1
inactive: Potency [1] | Potency [2] | Potency [3] | activity (max response) [4] 5.96% | Potency [5]

O=C(O)Cn1cnnn1
inactive: Potency [1] | Potency [2] | Potency [3] | activity (max response) [4] 12.6% | Potency [5]

Clc1ccc2nsnc2c1NC1=NCCN1
inactive: Potency [1] | Potency [2] | Potency [3] | activity (max response) [4] -2.56% and -8.39% | Potency [5]

CC(C)(Oc1ccc(C2CC2(Cl)Cl)cc1)C(=O)O (stereo not given)
inactive: Potency [1] | Potency [2] | Potency [3] | activity (max response) [4] 13.8% and -14.2% | Potency [5]

COc1ccc(CN(CCN(C)C)c2ncccn2)cc1
inactive: Potency [1] | Potency [2] | Potency [3] | activity (max response) [4] -7.84% | Potency [5]

COCCOCC(OC)OC
inactive: Potency [1] | Potency [2] | Potency [3] | activity (max response) [4] 10.1% | Potency [5]
